Only some compounds are listed: those with a hit (about 11% of all), similar ones and a draw of the others.
HP1b chromo inh: blocks HP1-beta chromodomain binding to methylated histone tails; 390,000 compounds, 0.56% hits; P83916; AlphaScreen HP1-beta / biotin-H3K9me3 peptide binding; AID 540317; Potency, µM (doses to about 114 µM), without a hit: at the top dose activity change, negative = inhibition, hits mostly inhibitors; further: nearly all actives have a fitted effect of over 70% in size
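AlphaScreen: HP1-beta (50 nM) preformed 30 min with biotin-H3(1-18)K9me3 peptide (50 nM) in PBS pH 7.4, 0.01% Tween-20. Compound added for 30 min at RT, then streptavidin donor/nickel chelate acceptor beads (10 ug/mL) for 30 min.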
G9a inh: G9a (human) methyltransferase inhibition; Q96KQ7; G9a H3K9 monomethylation, AlphaScreen, 2 h; Potency, µM (doses to about 102 µM), for inactives: at the top dose activity, negative = inhibition, hits mostly inhibitors; 350,000 compounds, 8.8% hits; further: on the % scale 0 is the no-effect control and ±100 the full control effect; nearly all actives have a fitted effect of over 75% in size
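Step 1: enzyme (final 20 nM) with compound, 15 min RT. Step 2: substrate peptide 500 nM and SAM 20 uM, 2 h RT. Step 3: anti-H3K9me1 antibody and AlphaScreen beads, 10 min, then plate read.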
L3MBTL1 block: blocks human L3MBTL1; 230,000 compounds, 0.66% hits; Q9Y468; Potency, µM (doses to about 57.1 µM), inactives show at the top dose activity, negative = inhibition, hits mostly inhibitors; AlphaScreen L3MBTL1–H3K9me1 peptide binding; further: on the % scale 0 is the no-effect control and ±100 the full control effect; nearly all actives have a fitted effect of over 60% in size
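AlphaScreen proximity signal between nickel-chelate acceptor and streptavidin donor beads (final 10 ug/mL) reports binding of 50 nM L3MBTL1 to 75 nM biotin-H3 K9me1 peptide; complex incubated with compounds 30 min at room temperature; cefsulodin titration as control.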
BAZ2B block: blocks human BAZ2B; AlphaScreen BAZ2B-H3K14Ac peptide displacement; AID 504333; Q9UIF8; Potency, µM (series often up to 114 µM), without a hit: at the highest dose activity change, negative = inhibition, most hits filed as inhibitors; 360,000 compounds, 4.4% hits; further: on the % scale 0 is the no-effect control and ±100 the full control effect; nearly all actives have a fitted effect of over 60% in size
Target sequence (Q9UIF8 whole entry, looked up): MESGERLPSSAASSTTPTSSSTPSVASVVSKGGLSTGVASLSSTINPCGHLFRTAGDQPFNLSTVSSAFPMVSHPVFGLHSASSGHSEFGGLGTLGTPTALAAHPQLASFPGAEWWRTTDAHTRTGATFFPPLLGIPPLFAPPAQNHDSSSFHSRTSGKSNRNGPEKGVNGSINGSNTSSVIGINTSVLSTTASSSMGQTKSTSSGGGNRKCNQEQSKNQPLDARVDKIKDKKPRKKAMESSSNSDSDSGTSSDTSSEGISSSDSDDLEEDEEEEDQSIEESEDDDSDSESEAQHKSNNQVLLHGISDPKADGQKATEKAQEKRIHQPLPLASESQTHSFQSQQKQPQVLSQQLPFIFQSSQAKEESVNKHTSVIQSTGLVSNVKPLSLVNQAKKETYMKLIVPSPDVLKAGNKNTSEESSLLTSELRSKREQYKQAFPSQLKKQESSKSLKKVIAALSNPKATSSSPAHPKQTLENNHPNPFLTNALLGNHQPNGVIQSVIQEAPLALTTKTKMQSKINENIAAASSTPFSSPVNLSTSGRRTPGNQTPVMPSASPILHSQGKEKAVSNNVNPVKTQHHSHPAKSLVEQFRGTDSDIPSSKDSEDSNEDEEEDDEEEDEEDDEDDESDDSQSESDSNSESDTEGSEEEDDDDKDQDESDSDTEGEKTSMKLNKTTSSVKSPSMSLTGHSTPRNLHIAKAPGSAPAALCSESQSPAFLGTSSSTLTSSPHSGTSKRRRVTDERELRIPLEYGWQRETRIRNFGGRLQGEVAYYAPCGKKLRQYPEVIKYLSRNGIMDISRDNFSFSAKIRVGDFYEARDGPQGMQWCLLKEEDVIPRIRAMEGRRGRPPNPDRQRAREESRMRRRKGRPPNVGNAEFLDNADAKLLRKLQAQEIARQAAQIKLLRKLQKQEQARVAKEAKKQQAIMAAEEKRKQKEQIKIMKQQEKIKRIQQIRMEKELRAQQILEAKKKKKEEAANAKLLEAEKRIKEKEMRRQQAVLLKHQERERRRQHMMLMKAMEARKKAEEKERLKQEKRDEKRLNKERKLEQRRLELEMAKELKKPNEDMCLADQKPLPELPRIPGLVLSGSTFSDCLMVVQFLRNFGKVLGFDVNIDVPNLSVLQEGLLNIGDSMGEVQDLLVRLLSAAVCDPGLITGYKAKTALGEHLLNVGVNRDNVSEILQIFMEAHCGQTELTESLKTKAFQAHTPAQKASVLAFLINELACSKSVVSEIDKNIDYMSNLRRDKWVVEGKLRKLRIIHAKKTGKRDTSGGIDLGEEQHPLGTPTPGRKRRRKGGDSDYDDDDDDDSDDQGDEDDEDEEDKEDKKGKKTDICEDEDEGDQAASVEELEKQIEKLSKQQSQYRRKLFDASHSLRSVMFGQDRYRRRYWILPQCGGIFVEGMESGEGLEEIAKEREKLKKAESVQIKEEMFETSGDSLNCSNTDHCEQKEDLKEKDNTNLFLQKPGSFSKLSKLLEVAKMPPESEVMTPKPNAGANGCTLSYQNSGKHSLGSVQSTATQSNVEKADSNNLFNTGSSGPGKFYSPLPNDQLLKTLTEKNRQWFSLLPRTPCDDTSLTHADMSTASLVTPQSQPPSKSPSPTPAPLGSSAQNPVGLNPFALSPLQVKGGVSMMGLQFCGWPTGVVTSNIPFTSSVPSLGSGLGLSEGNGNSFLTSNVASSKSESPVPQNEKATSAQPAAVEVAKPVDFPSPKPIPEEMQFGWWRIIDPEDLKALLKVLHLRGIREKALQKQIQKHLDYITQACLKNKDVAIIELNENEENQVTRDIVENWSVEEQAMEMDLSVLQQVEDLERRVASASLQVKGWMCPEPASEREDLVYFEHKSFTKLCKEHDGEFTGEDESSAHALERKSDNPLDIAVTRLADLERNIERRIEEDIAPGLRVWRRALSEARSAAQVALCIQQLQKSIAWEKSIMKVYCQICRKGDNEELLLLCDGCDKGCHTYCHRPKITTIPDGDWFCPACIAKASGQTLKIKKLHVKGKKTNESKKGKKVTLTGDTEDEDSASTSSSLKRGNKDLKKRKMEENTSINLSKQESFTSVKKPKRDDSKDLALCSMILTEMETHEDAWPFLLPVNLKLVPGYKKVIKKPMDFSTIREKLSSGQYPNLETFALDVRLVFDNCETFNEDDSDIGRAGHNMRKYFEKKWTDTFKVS
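AlphaScreen luminescence quantifies BAZ2B engagement of H3K14Ac peptide; the protein and biotinylated peptide are both at 50 nM final, buffer PBS pH 7.4 with 0.01% Tween-20, all steps at room temperature.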
JMJD2A Tudor inh: JMJD2A Tudor domain (human) inhibition. AlphaScreen JMJD2A-Tudor / H3K4me3 peptide binding. O75164. Potency, µM (top dose mostly 114 µM), for the others: top-dose activity change, negative = inhibition, usual class: inhibitors. 390,000 compounds, 4.4% hits; further: on the % scale 0 is the no-effect control and ±100 the full control effect; nearly all actives have a fitted effect of over 50% in size
* = called active by the depositor; ? = inconclusive; nt = not tested or not shown; ! = a repeat was not active; [ ] = another dose, or the depositor's remark. The call rests on the fitted dose curve; in most records, active means well fitted inhibition curve with a large enough effect; inconclusive means small, poorly fitted or top-dose-only effect; inactive means no such curve, though single readings can be large or run the other way. Potency means the concentration at half of the fitted maximal effect.

SMILES	HP1b chromo inh	G9a inh	L3MBTL1 block	BAZ2B block	JMJD2A Tudor inh
Cc1ccc([N+](=O)[O-])c(NC(=O)COC(=O)C2CC3CCCC(C2)C3=O)c1C (stereo not given)	36%	79µM*	nt	-18%	-17%
Cc1ccc(C2CC2c2n[nH]c(=S)n2-c2ccc(C)cc2)cc1 (stereo not given)	-15%	0.63µM*	nt	-32%	?
N#Cc1ccccc1OCCOCCNC1CCCC1	-28%	10µM*	9%	?	?
Cn1c(=O)[nH]c(=O)c2c1nc1n2CC(O)CN1c1ccccc1 (stereo not given)	86%	0%	nt	3%	-18%
COc1ccc(-c2cc(C(=O)Nc3ccc(S(=O)(=O)Nc4ncccn4)cc3)c3ccccc3n2)cc1	36%	?	1%	-2%	-11%
NC(=O)c1ccsc1NC(=O)CSc1nnc(NC2CC2)s1	-7%	nt	1%	nt	-6%
COc1ccccc1NC(=O)c1cnc(SCC(=O)N2CCOCC2)n(C)c1=O	18%	11%[59 µM]	nt	-3%	-11%
Cc1c(C(=O)N(Cc2cccc(Cl)c2)Cc2ccco2)oc2ccccc12	89%	34%[59 µM]	nt	42%	28%
O=C(NCCCN1CCOCC1)c1c(O)c2ccccc2[nH]c1=O	56%	50µM*	-2%	-10%	-23%[57.1 µM]
Cc1nnc(NN)n(N)c1=O	22µM*	nt	8%	11%	32µM*
COc1ccc(Nc2nc3ccc(Cl)cc3n3nnnc23)cc1OC	28%	-27%[59 µM]	nt	-5%	-5%
CC(C)CCNC(=O)c1ccccc1SCC(=O)NC1CCCCCCC1	37%	3%[12.7 µM]	8%	-9%	-2%
Cc1cccc(NC(=O)CSC2=NN3CCCC(=O)N=C3S2)c1C	2%	4%	2%	50µM*	?
CCN(C(=O)Cn1c(C(=O)OC)cc2sc(Cl)cc21)c1cccc(C)c1	7%	7%[59 µM]	nt	1%	-8%
Brc1ccccc1OCCCCCN1CCCC1	nt	4%[0.0925 µM]	-2%	-4%	nt
CC(C)COc1ccc(C(=O)N2CCC(c3nc4ccccc4s3)CC2)cc1	43%	-10%[59 µM]	nt	5%	-5%
CCCSCCCNC(=O)C1CCN(C(=O)c2cnn(-c3ccccc3)c2-n2cccc2)CC1	17%	-8%[59 µM]	nt	-12%	-18%
COc1ccc(NC(=O)CN(C)C(=O)Cc2ccc3c(c2)CCC3)cc1	4%	50µM*	nt	-33%	-21%
Cc1ccc(Cn2c(CNS(=O)(=O)c3cccc([N+](=O)[O-])c3)nc3cccnc32)cc1	17%[57 µM]	40%[59 µM]	nt	-18%	-32%
O=C(CSc1nnc(-c2cccs2)o1)NCC1CN(Cc2ccccc2)CCO1 (stereo not given)	10%	3.5µM*	nt	56µM*	-27%
S=c1[nH]nc(-c2ccco2)n1/N=C/C(Cl)=C/c1ccccc1	?	4.5µM*	-11%	?	?
COc1cccc(/C=N/Nc2ncnc(Cl)c2N)c1O	32%	54%[59 µM]	20µM*	7.9µM*	-27%
O=C(C1=C(O)C(=O)N(CC2CCCO2)C1c1cccnc1)c1ccco1 (stereo not given)	16%	40µM*	8%	?	?
COc1ccc(NC(=O)CCSCCc2ccccn2)cc1OC	29%	-8%	7%	-11%	-15%
COc1ccc(O)c(/C=N/NC(=O)CCC(=O)Nc2ccc(F)cc2)c1	29%	21%[0.501 µM]	nt	-12%	-5%
SMILES	HP1b chromo inh	G9a inh	L3MBTL1 block	BAZ2B block	JMJD2A Tudor inh
C[C@@H]1NC(=O)c2cc([N+](=O)[O-])cc(I)c2NCCCC[C@@H](C(N)=O)NC(=O)[C@H](CC(N)=O)NC1=O	33%	32µM*	2%	?	-20%
Cc1ccc(N(CC(=O)NC2CCCCC2)C(=O)Cn2nnc(-c3ccc(C)o3)n2)cc1	6%	-34%	-13%	-17%	-33%
COc1ccc(CNC(=S)Nc2ccc3nc(N4CCN(C)CC4)cc(C)c3c2)cc1	-10%	45µM*	nt	?	?
Nc1nc(-c2ccc(Oc3ccccc3)cc2)c(CC(=O)O)s1	15%	32µM*	nt	-24%	-22%
COc1cccc(C(=O)NCCCNC(=O)c2ccco2)c1	31%	21%	nt	7%	-4%
CCOc1ccc(CCNC(=O)c2ccc3c(=O)[nH]c4c(C(=O)NC(C)C)sc(=S)n4c3c2)cc1	20%	45µM*	nt	?	9%
CCN(CC)C(=O)CSc1nnc(-c2ccccc2)n1-c1ccccc1	60%	28µM*	5%	5%	50µM*
COc1cccc([C@@H]2CC=C(C(=O)O)[C@H](c3ccccc3F)N2S(=O)(=O)c2ccc(C)cc2)c1	53%	14%[2.33 µM]	-28%	79µM*	-6%
COc1ccc(CNc2ccc(N3CCN(C(C)=O)CC3)cc2)cc1OC	30%	nt	nt	nt	-17%
O=C(C[n+]1cc(Br)cc(Br)c1)c1ccc(Cl)cc1	35%	?	nt	-14%	-28%
CN(C)CCCN1c2ccccc2Sc2ccc(Cl)cc21	?	71µM*!	-21%	40µM*	20µM*
COC(=O)c1ccc(CSc2ccc3nnc(-c4cccc(F)c4)n3n2)o1	?	18µM*	11%	-2%	89µM*
CO/N=C/c1ccc(N2CCN(C(=O)c3ccc(Cl)cc3Cl)CC2)c([N+](=O)[O-])c1	-39%	20µM*	-24%	?	?
Cc1ccccc1OCc1nnc(SCC(=O)NC2CCCCC2)o1	?	50µM*	nt	9%	-11%
C[C@H](NC(=O)c1ccccc1)C(=O)Nc1nc(-c2ccccn2)cs1	36%	-3%	nt	14µM*	79µM*
CCOC(=O)/C=C/c1cc(F)c(S(=O)(=O)N2CCN(S(=O)(=O)c3ccc4c(c3)OCCO4)CC2)cc1F	nt	nt	nt	nt	-4%
CCn1cc(C(=O)NCc2ccc(Cl)cc2)c(=O)c2cc(S(=O)(=O)N(C)C3CCCCC3)ccc21	8%	-9%[59 µM]	nt	nt	-22%
COc1ccc2c(C)c(CC(=O)N3CCN(C(=O)C4COc5ccccc5O4)CC3)c(=O)oc2c1C (stereo not given)	-21%	5%	nt	-2%	18µM*
CCCN(CCC)CCCNC(=O)C1CCN(c2nc3ccc(CC)cc3s2)CC1	-2%	-27%[59 µM]	nt	-5%	-20%
COc1cccc(/C=N/Nc2nnc(C)n2N)c1OCc1ccccc1Cl	8%	22µM*	10%	16%	-30%
O=C(OCC#CCSc1nnc(-c2cccc3ccccc23)o1)c1csc2ccccc12	nt	nt	nt	nt	9%
O=C(CNCc1ccc(Cl)cc1)Nc1cc(S(=O)(=O)N2CCCC2)ccc1Cl	?	nt	nt	nt	3.5µM*
O=C(Nc1ccc(Cl)c(C(=O)N2CCOCC2)c1)c1ccccc1	32%	45µM*	nt	1%	-4%
N#C/C(=C\c1c(N2CCC(C(N)=O)CC2)nc2ccccn2c1=O)S(=O)(=O)c1ccc(Cl)cc1	9%	0%	-16%	-24%	-21%
